Assay [1] deals with Plasmodium falciparum Sir2 (PF13_0152, Sir2A). Description: Plasmodium falciparum Sir2A binding compounds – biochemical, small-molecule microarray, 635 nm fluorescence, primary screen (AID 1098).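 Also: score merges spot fluorescence intensity with its signal-to-noise ratio.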 The following applies: fluorescence 635 nm, higher = more signal.
A short description of assay [2]: probe aDKK1 binding to arrayed compounds – biochemical, biotinylated probe, 635/667 nm fluorescence, primary screen (AID 1099).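 Also: score merges 667nm spot fluorescence with signal to noise across triplicate slides; reference of the scale not given here.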 The note with it: small-molecule microarray, higher = more signal.
The nature of assay [3]: probe aCHRDL2 binding to arrayed compounds – biochemical, biotinylated probe, 635/667 nm fluorescence, primary screen (AID 1100). The following applies: small-molecule microarray, higher = more signal.
Assay [4] is described as follows: change in splice reporter luminescence, either direction, cell-based, HEK293, spliceosome inhibition project, primary screen (AID 1101).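 Also: HEK293 cells carrying a splicing-competent luciferase reporter gene; test concentration not given here.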 The following applies: HEK293 splicing luciferase reporter, 24 h, higher = more signal, called active from +8 up or from −8 down.
Assay [5] concerns the target Fibroblast growth factor 10 (Homo sapiens) (UniProt O15520). Kind of assay: compounds binding fibroblast growth factor 10 – biochemical, small-molecule microarray, 635 nm fluorescence, primary screen (AID 1102). The following applies: FGF10 binding, fluorescence 635 nm, higher = more signal.
For assay [6], the system named is glycogen synthase kinase-3 (GSK3A per assay name; protocol says GSK3B). Description: compounds binding glycogen synthase kinase-3 – biochemical, small-molecule microarray, 635 nm fluorescence, GSK3A, primary screen (AID 1103). Also: the record names both GSK3A and GSK3B. The note with it: fluorescence 635 nm, higher = more signal.
The target of assay [7] is Epidermal growth factor receptor (Homo sapiens) (UniProt P00533). Description: compounds binding epidermal growth factor receptor – biochemical, small-molecule microarray, 635 nm fluorescence, primary screen (AID 1104).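 Also: score merges 667 nm emission intensity with spot signal to noise over triplicate slides.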 The following applies: EGFR binding, higher = more signal.
Epidermal growth factor receptor (Homo sapiens), sequence (P00533 whole entry, looked up): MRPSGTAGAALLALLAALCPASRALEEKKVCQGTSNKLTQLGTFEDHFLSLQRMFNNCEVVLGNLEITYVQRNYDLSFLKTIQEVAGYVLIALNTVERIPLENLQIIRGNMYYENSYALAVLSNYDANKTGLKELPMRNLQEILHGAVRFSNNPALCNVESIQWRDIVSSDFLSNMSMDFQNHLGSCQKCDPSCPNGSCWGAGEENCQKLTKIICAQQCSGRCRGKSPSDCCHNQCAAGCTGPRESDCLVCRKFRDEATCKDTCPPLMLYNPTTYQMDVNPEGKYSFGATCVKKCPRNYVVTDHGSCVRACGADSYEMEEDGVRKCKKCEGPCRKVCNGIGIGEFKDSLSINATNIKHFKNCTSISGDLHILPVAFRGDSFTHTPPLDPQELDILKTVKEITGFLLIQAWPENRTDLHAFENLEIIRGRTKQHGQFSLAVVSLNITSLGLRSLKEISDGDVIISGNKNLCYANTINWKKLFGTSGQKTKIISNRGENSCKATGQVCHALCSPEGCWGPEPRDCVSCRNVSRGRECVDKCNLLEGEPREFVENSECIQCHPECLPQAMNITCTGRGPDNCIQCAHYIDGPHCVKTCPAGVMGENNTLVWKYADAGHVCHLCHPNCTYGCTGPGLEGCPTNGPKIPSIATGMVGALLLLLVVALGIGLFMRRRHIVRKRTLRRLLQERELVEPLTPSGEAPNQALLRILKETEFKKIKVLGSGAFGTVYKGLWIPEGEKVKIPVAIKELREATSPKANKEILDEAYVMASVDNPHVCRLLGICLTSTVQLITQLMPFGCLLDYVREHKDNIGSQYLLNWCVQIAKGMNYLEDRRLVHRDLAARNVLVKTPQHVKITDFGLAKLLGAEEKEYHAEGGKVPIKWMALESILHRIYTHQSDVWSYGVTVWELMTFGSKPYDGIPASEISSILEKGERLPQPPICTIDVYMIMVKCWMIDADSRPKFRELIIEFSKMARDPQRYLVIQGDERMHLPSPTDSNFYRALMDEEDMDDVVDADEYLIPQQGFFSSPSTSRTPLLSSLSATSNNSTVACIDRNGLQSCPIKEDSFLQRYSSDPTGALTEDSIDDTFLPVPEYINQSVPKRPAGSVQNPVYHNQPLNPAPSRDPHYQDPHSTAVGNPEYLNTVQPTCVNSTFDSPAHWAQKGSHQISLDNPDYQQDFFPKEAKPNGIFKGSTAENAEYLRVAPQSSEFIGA
The target of assay [8] is Follistatin-related protein 3 (Homo sapiens) (UniProt O95633). Description: compounds binding follistatin-related protein 3 – biochemical, small-molecule microarray, 635 nm fluorescence, primary screen (AID 1105).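 Also: score merges emission near 667 nm and signal to noise per printed spot across three slides.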 The note with it: FSTL3 binding, higher = more signal.
Follistatin-related protein 3 (Homo sapiens), sequence (O95633 whole entry, looked up): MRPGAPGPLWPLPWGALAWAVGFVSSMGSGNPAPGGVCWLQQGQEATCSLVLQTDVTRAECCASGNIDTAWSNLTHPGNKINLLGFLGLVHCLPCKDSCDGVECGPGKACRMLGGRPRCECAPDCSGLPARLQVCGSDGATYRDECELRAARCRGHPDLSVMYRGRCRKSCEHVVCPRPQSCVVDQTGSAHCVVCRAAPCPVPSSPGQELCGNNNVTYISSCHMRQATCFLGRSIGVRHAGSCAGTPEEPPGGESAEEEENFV
For assay [9], the target named is Dickkopf-related protein 1 (Homo sapiens) (UniProt O94907). Description: small molecules binding DKK1 protein – biochemical, small-molecule microarray, 635 nm fluorescence scan, primary screen (AID 1106).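 Also: score merges emission near 667 nm with signal to noise over three replicate slides.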 The following applies: higher = more signal.
Dickkopf-related protein 1 (Homo sapiens), sequence (O94907 whole entry, looked up): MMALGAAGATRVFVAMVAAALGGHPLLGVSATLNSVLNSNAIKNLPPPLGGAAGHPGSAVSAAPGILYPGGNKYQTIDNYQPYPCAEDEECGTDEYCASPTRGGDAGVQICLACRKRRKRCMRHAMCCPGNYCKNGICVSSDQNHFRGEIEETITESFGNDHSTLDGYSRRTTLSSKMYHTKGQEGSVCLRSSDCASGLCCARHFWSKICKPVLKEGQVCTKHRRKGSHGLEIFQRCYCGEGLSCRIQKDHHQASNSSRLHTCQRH
In assay [10] the test system is Inhibin beta A chain (activin A). Description: small molecules binding activin A – biochemical, small-molecule microarray, 635 nm fluorescence scan, primary screen (AID 1107).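 Also: mouse activin A protein probed at 4.33 µg/mL on printed slides; score merges bound-protein fluorescence near 667 nm with spot signal-to-noise.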 The note with it: INHBA, higher = more signal.

Activity calls are given as the source filed them.

Fibroblast growth factor 10 (Homo sapiens), sequence (O15520 whole entry, looked up): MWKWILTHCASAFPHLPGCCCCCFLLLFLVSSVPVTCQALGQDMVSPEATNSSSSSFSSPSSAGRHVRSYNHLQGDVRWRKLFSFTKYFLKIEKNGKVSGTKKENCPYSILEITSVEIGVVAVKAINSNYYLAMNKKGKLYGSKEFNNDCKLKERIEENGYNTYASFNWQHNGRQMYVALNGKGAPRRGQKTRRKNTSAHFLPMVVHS

Take `CO[C@H]1O[C@H](CO)[C@@H](OC(=O)c2ccc(Br)cc2)[C@@H]2OC(=O)[C@H](Cc3cccc(Br)c3)C/C=C/C[C@@H](Cc3cccc(Br)c3)C(=O)O[C@@H]12`: the composite z-score in assay [1] is 0.418; in assay [2] it was 0.649; in assay [3] it was 0.78; in assay [5], 1.04; in assay [6], 0.559; in [7], 0.194. Further, the composite z-score came to 0.914 in [8], 0.189 in assay [9] and 0.602 in assay [10]. Further, in assay [4], the z-score was 0.0118 (inactive).
As for `COc1ccc([Si](C)(C)[C@@H]2[C@@H](CCO)O[C@]3(C(=O)N(Cc4ccccc4)c4ccc(N5C(=O)COc6ccccc65)cc43)[C@H]2C)cc1`, the composite z-score in [1] is 0.845; in assay [2], -0.0934; in [3] it was 0.0637; in [5], 0.0677; in assay [6] it was 0.0368; in assay [7] it was -0.0505. Also, the composite z-score in assay [8] came to 0.0717; in assay [9], 0.163; in [10], 0.254. Further, in [4], the z-score is -1.21 (inactive).
Turning to `CCCC[C@H]1OB(O)C[C@H]2C1=C(COc1ccccc1)Cn1c(=O)n(-c3ccccc3)c(=O)n12`, the composite z-score in [1] was 0.918; in assay [2], -0.149; in assay [3], -0.387; in assay [5], 0.926; in assay [6], 0.61; in assay [7], 0.283. The composite z-score was determined as 1.01 in assay [8], 0.203 in assay [9] and 0.54 in [10]. Also, the z-score in assay [4] is 0.142 (inactive).
Regarding `CC(C)NC(=O)[C@@]1(Cc2ccccc2I)c2ccccc2C(=O)N(Cc2ccccc2C(F)(F)F)[C@H]1c1ccc(CO)cc1`, the composite z-score in [1] is 1.75; in [2], 0.474; in assay [3], 0.594; in assay [5] it was 0.157; in assay [6], 0.182; in [7] it was -0.251. Further, the composite z-score in assay [8] was 0.0273; in [9], -0.467; in [10] it was 0.299. Besides, the z-score in assay [4] is 0.4 (inactive).
Take `COCCOC(=O)N1C(=O)[C@@]2(c3cc(C#CCNC(N)=O)ccc31)[C@H](C(N)=O)[C@H]1C(=O)O[C@H](c3ccccc3)[C@H](c3ccccc3)N1[C@@H]2c1ccc(OCCO)cc1`: the composite z-score in assay [1] turned out to be 1.05; in assay [2], 0.0301; in [3] it was 0.721; in assay [5] it was 0.535; in assay [6], 0.737; in assay [7], 0.793. The results for the composite z-score in assay [8], in assay [9] and in assay [10] were 1.45, 0.825 and 1.35, respectively. Moreover, the z-score in assay [4] is 0.731 (inactive).
Turning to `COCCOC(=O)N1C(=O)[C@@]2(c3cc(C#Cc4ccc(OC)cc4)ccc31)[C@H](c1ccc(OCCO)cc1)N1[C@H](c3ccccc3)[C@H](c3ccccc3)OC(=O)[C@H]1[C@@H]2C(N)=O`, the composite z-score in [1] came out at 1.27; in assay [2], 0.654; in [3], 0.608; in assay [5], 1.25; in assay [6] it was 1.32; in assay [7], 0.711. Moreover, the composite z-score was 1.43 in [8], 0.853 in assay [9] and 0.48 in [10]. Further, the z-score in assay [4] is -0.372 (inactive).
Turning to `COC(=O)[C@@]1(Cc2ccc(F)cc2)[C@@H]2[C@@H](CC(=O)[C@H]2CC(=O)C(=O)N2CCCC2)CN1C(=O)c1ccccc1`, the composite z-score in [1] was 1.16; in [2], 0.942; in [3], 0.807; in [5], 1.11; in [6] it was 1.3; in assay [7] it was -0.121. Moreover, the results for the composite z-score in [8], in assay [9] and in [10] were 1.02, -0.0822 and 0.85, respectively. In addition, the z-score in [4] is -0.98 (inactive).
As for `COC(=O)C(CC#Cc1ccc2c(c1)[C@]1(C(=O)N2)[C@H](c2ccc(OCCO)cc2)N2[C@H](c3ccccc3)[C@H](c3ccccc3)OC(=O)[C@H]2[C@@H]1C(=O)O)C(=O)OC`, the composite z-score in [1] was 1.78; in assay [2], 1.18; in assay [3], 0.931; in [5], 0.809; in assay [6] it was 1.03; in assay [7], 0.194. The composite z-score is 0.808 in assay [8], 0.119 in assay [9] and 0.765 in [10]. For the same compound, the z-score in assay [4] was -0.609 (inactive).
For the compound `CC(C)N1C(=O)c2ccccc2[C@](C)(C(=O)O)[C@@H]1c1ccc(CO)cc1`, the composite z-score in assay [1] was 0.738; in assay [2], 0.326; in assay [3] it was 0.855; in [5], -0.756; in [6], -1.23; in assay [7], -1.35. Besides, the composite z-score was -0.638 in assay [8], -1.06 in assay [9] and 0.532 in [10]. Further, the z-score in assay [4] is 0.591 (inactive).
As to `COC(=O)[C@@]1(Cc2ccc(F)cc2)[C@H]2c3cc(C(=O)N4CCCC4)n(Cc4ccccc4)c3C[C@H]2CN1C(=O)c1ccccc1`, the composite z-score in assay [1] amounted to 0.122; in [2], 0.411; in [3], 1.28; in [5], 0.674; in assay [6], 0.376; in [7], 0.231. Besides, the values for the composite z-score in [8], in assay [9] and in assay [10] were 0.761, -0.401 and 0.628, respectively. Further, in assay [4], the z-score is -2.67 (inactive).
Regarding `C=CCOC(=O)[C@@H]1[C@H]2C(=O)O[C@H](c3ccccc3)[C@H](c3ccccc3)N2[C@H](c2ccc(OCCOC(=O)[C@@H]3C[C@@H]4C(=O)N5CCC[C@H]5C(=O)N4[C@@H]3c3cccc(OCCO)c3)cc2)[C@@]12C(=O)Nc1ccc(I)cc12`, the composite z-score is 1.04 in [1]; -0.297 in assay [2]; -0.121 in [3]; 1.18 in assay [5]; 1.12 in assay [6]; 0.754 in [7]. The composite z-score in [8] is 1.11; in assay [9] it was 1.1; in assay [10], 0.607. Besides, the z-score in assay [4] is -0.64 (inactive).
Consider `COc1cc(NN2C(C(O)c3ccc(I)cc3)C=CC3C(=O)N(C)C(=O)C32)cc(OC)c1OC` (stereo not given), for which the composite z-score in assay [1] was 0.719; in assay [2] it was 0.986; in assay [3], 1.02; in assay [5], -0.0431; in assay [6], -0.217; in assay [7] it was -0.391. The composite z-score in assay [8] is -0.602; in assay [9] it was -1.18; in assay [10], 1.29. In addition, the z-score in [4] is 0.037 (inactive).
In the case of `C=C(C)[C@@H]1CC=C(C(O)C2C=CC3C(=O)N(C4CCCCC4)C(=O)C3N2Nc2ccc(OC)cc2)CC1` (stereo not given in full), the composite z-score in assay [1] was determined as 1.37; in assay [2], 0.326; in assay [3], 0.826; in assay [5], 1.03; in assay [6], 1.31; in assay [7] it was 0.367. For the same compound, the composite z-score in assay [8] was 1.37; in [9] it was 0.21; in [10], 0.918. For the same compound, in assay [4], the z-score was -0.603 (inactive).
Consider `CC1C=C(CCCO)C=C(C(=O)OCCS(C)(=O)=O)C(C(=O)OCCS(C)(=O)=O)=CN1Cc1cccc(OC(F)(F)F)c1` (stereo not given), for which the composite z-score in assay [1] was 1.11; in assay [2], 0.111; in assay [3], 0.297; in assay [5], 0.243; in assay [6], 0.621; in [7], -0.235. Moreover, the figures for the composite z-score in assay [8], in assay [9] and in assay [10] were 0.113, -0.385 and 0.829, respectively. For the same compound, the z-score in assay [4] is 1.01 (inactive).
In the case of `C[N+](C)(C)CCCCCCNC(=O)[C@@H]1C[C@@H]2C(=O)NCC(=O)N2[C@@H]1c1ccc(O)cc1`, the composite z-score is 1.43 in [1]; -0.171 in assay [2]; 0.135 in [3]; 0.963 in assay [5]; 0.657 in [6]; 0.0357 in assay [7]. For the same compound, the figures for the composite z-score in [8], in assay [9] and in assay [10] were 1.39, 1.19 and 0.277, respectively. In [4], the z-score is 0.605 (inactive).
As to `COCCOC(=O)N1C(=O)[C@@]2(c3cc(C#CC4(O)CCCCCC4)ccc31)[C@H](C(=O)N1CCN(c3ncccn3)CC1)[C@H]1C(=O)O[C@H](c3ccccc3)[C@H](c3ccccc3)N1[C@@H]2c1ccc(O)cc1`, the composite z-score was 1.27 in assay [1]; -0.127 in assay [2]; 0.227 in assay [3]; 0.45 in assay [5]; 0.235 in assay [6]; 0.152 in [7]. Besides, the figures for the composite z-score in assay [8], in [9] and in assay [10] were 0.321, 0.0884 and 0.921, respectively. In addition, the z-score in [4] was -0.756 (inactive).

For the origin of these results see PubChem BioAssay.
